Test results reported in PubChem BioAssay (NCATS).
Results filed as inconclusive are left out. Active and inactive are the calls of the source. Calls follow the shape of the dose curve; as a rule, active = well fitted cell-killing curve with a large enough effect; inconclusive = small, poorly fitted or top-dose-only effect, or effect the other way; inactive = no such curve, though single readings can be large or run the other way.

assay: Quantitative High-Throughput drug screen in 47 multiple myeloma cell lines against the NCATS MIPE library collection: OPM1_PLB cell viability assay (AID 1918989); conditions: CellTiter-Glo, 48 h; series mostly up to 45.8 µM; viability (% of control): at the top concentration; also: nearly all actives have a fitted effect of over 40% in size
Source text: PI: Beverly A. Mock Ph.D.
Laboratory of Cancer Biology and Genetics,
Center for Cancer Research, National Cancer Institute,
National Institute of Health, Bethesda, Maryland
Drug resistance and disease progression are common in multiple myeloma (MM) patients, underscoring the need for new therapeutic combinations. […] We hypothesized that effective combinations would reduce MYC expression and enhance p16 activity. […] These preclinical data identify potentially useful drug combinations for evaluation in drug-resistant MM and reveal potential mechanisms of combined drug sensitivity.
Described herein is the primary MIPE qHTS used to cherrypick compounds. Validated compounds were then further tested for potential synergistic activiy.
[1] Peat TJ, Gaikwad SM, Dubois W, Gyabaah-Kessie N, Zhang S, Gorjifard S, Phyo Z, Andres M, Hughitt VK, Simpson RM, Miller MA, Girvin AT, Taylor A, Williams D, D'Antonio N, Zhang Y, Rajagopalan A, Flietner E, Wilson K, Zhang X, Shinn P, Klumpp-Thomas C, McKnight C, Itkin Z, Chen L, Kazandijian D, Zhang J, Michalowski AM, Simmons JK, Keats J, Thomas CJ, Mock BA. Drug combinations identified by high-throughput screening promote cell cycle transition and upregulate Smad pathways in myeloma. Cancer Lett. 2023 Aug 1;568:216284. doi: 10.1016/j.canlet.2023.216284. Epub 2023 Jun 24. PMID: 37356470; PMCID: PMC10408729.
SEQUENCE No. (e.g., 1, 2, 3, etc.); […] (e.g., Cells, Incubation, Reagent, etc.); VALUE and DESCRIPTION.
1; Cells; 5 uL; white, solid bottom 1536-well Greiner assay plate.
2; Compounds; 23 nL; Kalypsis pin tool (Wako USA) equipped with a 1536-well pin head to transfer to the assay plates.
3; Incubation; 48 hours; 37C incubation.
4; Reagent;5uL; CellTiter Glo (Promega).
5; Detector; 425V; Luminescence; Viewlux PerkinElmer.
NOTES (numbers refer to Sequence numbers above)
1. The cell-based screening methods employed in this study were like those previously published. Briefly, the corresponding myeloma cell lines were screened in 1,536-well plates with 500 cells, 5-uL per well for inhibition of cell viability (assessed by measuring ATP levels with CellTiterGlo).
2. NCATS MIPE 4.0 library of approved and investigational drugs were added using the Kalypsis pin tool. Wells treated with DMSO only for 100% viability and media only for 0% viability were used as controls.
3. The assay plates were covered and incubated for 48 hours in a 37C, 5% CO2 incubator with controlled humidity.
4. After 48 hours, CellTilter-GloTM luminescent substrate mix (Promega) reagent was added to the assay plate and plates we incubated for 5 min at room temperature.
5. Signal was measured as median relative luminescence units on a ViewLux (PerkinElmer) multiplate reader.
[1] Heske CM, Davis MI, Baumgart JT, Wilson K, Gormally MV, Chen L, Zhang X, Ceribelli M, Duveau DY, Guha R, Ferrer M, Arnaldez FI, Ji J, Tran HL, Zhang Y, Mendoza A, Helman LJ, Thomas CJ. Matrix Screen Identifies Synergistic Combination of PARP Inhibitors and Nicotinamide Phosphoribosyltransferase (NAMPT) Inhibitors in Ewing Sarcoma. Clin Cancer Res. 2017 Dec 1;23(23):7301-7311. doi: 10.1158/1078-0432.CCR-17-1121. Epub 2017 Sep 12. PMID: 28899971; PMCID: PMC6636827.
Potency is read from the fitted curve at half-maximal effect.

| SMILES | viability (% of control) | Potency |
| --- | --- | --- |
| CCCCCOC(=O)Nc1nc(=O)n([C@@H]2O[C@H](C)[C@@H](O)C2O)cc1F (stereo not given in full) | 94% (inactive) | – |
| CN(C)CCOc1ccc(-c2nc(-c3ccc4c(c3)CCC4=NO)c(-c3ccncc3)[nH]2)cc1 | – | 16.6 µM (active) |
| CCN(CC)CCCCNc1nc2cc(Cl)c(Cl)cc2nc1-c1ccc(-c2cccs2)s1 | – | 5.9 µM (active) |
| CCOC(=O)N1CCN([N+]([O-])=NOc2cc(ON=[N+]([O-])N3CCN(C(=O)OCC)CC3)c([N+](=O)[O-])cc2[N+](=O)[O-])CC1 | – | 5.9 µM (active) |
| NC(=O)c1nnn(Cc2cc(Cl)c(C(=O)c3ccc(Cl)cc3)c(Cl)c2)c1N | – | 16.6 µM (active) |
| OC1CCC(Nc2ncc3nc(Nc4c(F)cc(F)cc4F)n([C@@H]4CCOC4)c3n2)CC1 (stereo not given in full) | – | 20.9 µM (active) |
| C[C@@]1(C(=O)Nc2ccc(F)nc2)CCCN1c1nc(Nc2cc(C3CC3)[nH]n2)c2cccn2n1 | – | 1.66 µM (active) |
| CCCCn1c(=O)n(Cc2ccccc2F)c(=O)c2[nH]c(Cc3ccc(NC(C)=O)cc3)nc21 | 78.2% (inactive) | – |
| O=C(Nc1cccc(C(F)(F)F)c1)Nc1cc(S(=O)(=O)NC2CC2)ccc1-c1ccsc1 | – | 26.4 µM (active) |
| CCC[C@H](N[C@@H](C)C(=O)N1[C@@H]2CCCC[C@H]2C[C@H]1C(=O)O)C(=O)OCC | 117% (inactive) | – |
| Cc1ccc(NC(=O)Nc2cc(C(F)(F)F)ccc2F)cc1Nc1ccc2c(c1)NC(=O)C2=Cc1ccc[nH]1 | – | 4.69 µM (active) |
| COc1cc(F)c(C(C)C)cc1-c1ccc(C(F)(F)F)cc1CN1C(=O)O[C@H](c2cc(C(F)(F)F)cc(C(F)(F)F)c2)[C@@H]1C | 110% (inactive) | – |
| C[C@H]1O[C@@H](n2cc(F)c(=O)[nH]c2=O)[C@H](O)[C@H]1O | – | 11.8 µM (active) |
| Cc1cc(C(C)Nc2ccccc2)c2nc(N3CCOCC3)cc(=O)n2c1 (stereo not given) | – | 20.9 µM (active) |
| Cc1[nH]c(C=C2C(=O)Nc3ccc(S(=O)(=O)N(C)c4cccc(Cl)c4)cc32)c(C)c1C(=O)N1CCN(C)CC1 | – | 9.35 µM (active) |
| O=C(Nc1ccccc1)Nc1ccc(-c2ccc(C(=O)[C@H]3CCC[C@H]3C(=O)O)cc2)cc1 | 139% (inactive) | – |
| CC(C)CNc1ccnc(NCc2csc(-c3ccccc3)n2)n1 | – | 11.8 µM (active) |
| CC(C)Oc1cc(Nc2nc(N[C@@H](C)c3ccc(F)cn3)ncc2Cl)[nH]n1 | – | 3.72 µM (active) |
| CNC1CCC(N(Cc2cccc(-c3ccncc3)c2)C(=O)c2sc3ccccc3c2Cl)CC1 (stereo not given) | – | 8.33 µM (active) |
| Cn1c(=O)c(-c2c(Cl)cccc2Cl)cc2cnc(Nc3cccc(C(=O)O)c3)nc21 | 141% (inactive) | – |

| SMILES | viability (% of control) | Potency |
| --- | --- | --- |
| O=C(c1ccc(C(=O)N2CCC(N3CCCC3)CC2)c(Nc2ccccc2)c1)N1CCC(N2CCCC2)CC1 | 156% (inactive) | – |
| CCNC(=O)CCCC=CC[C@@H]1[C@H](C=CC(O)CCc2ccccc2)[C@@H](O)C[C@@H]1O (stereo not given in full) | 125% (inactive) | – |
| CC1(C)C(N(O)C(=O)Nc2ccc(Cl)cc2)N(c2ccc(Cl)cc2)C(=O)N1CC(=O)NN=CC=Cc1ccc([N+](=O)[O-])o1 (stereo not given) | – | 11.8 µM (active) |
| COc1c(C)c2c(c(O)c1CC=C(C)CCC(=O)OCCN1CCOCC1)C(=O)OC2 | – | 8.33 µM (active) |
| C[C@@H]1C[C@H]2[C@@H]3CCC4=CC(=O)C=C[C@]4(C)[C@@]3(F)[C@@H](O)C[C@]2(C)[C@@]1(O)C(=O)CO | 138% (inactive) | – |
| CCOC(=O)c1c(CSc2ccccc2)n(C)c2cc(Br)c(O)c(CN(C)C)c12 | – | 5.26 µM (active) |
| O=S(=O)(O)c1ccc2cc(N=Nc3cc(S(=O)(=O)O)c4cccnc4c3O)ccc2c1 | – | 13.2 µM (active) |
| CCCCC[C@H](O)C=C[C@H]1[C@H](O)CC(=O)[C@H]1CC=CCCCC(=O)O | – | 18.7 µM (active) |
| C[C@H](CCC(=O)O)[C@H]1CC[C@H]2[C@H]3[C@@H](CC[C@]12C)[C@@]1(C)CC[C@@H](O)C[C@H]1C[C@@H]3O | 119% (inactive) | – |
| COc1cc2ncn(-c3cc(OCc4ccccc4S(C)(=O)=O)c(C#N)s3)c2cc1OC | 121% (inactive) | – |
| CC[C@H]1OC(=O)[C@H](C)[C@@H](O[C@H]2C[C@@](C)(OC)[C@@H](O)[C@H](C)O2)[C@H](C)[C@@H](O[C@@H]2O[C@H](C)C[C@H](N(C)C)[C@H]2O)[C@](C)(O)C[C@H](C)C(=NOCOCCOC)[C@H](C)[C@@H](O)[C@]1(C)O | 107% (inactive) | – |
| CC[C@@H]([C@H](C)O)n1ncn(-c2ccc(N3CCN(c4ccc(OCC5CO[C@@](Cn6cncn6)(c6ccc(F)cc6F)C5)cc4)CC3)cc2)c1=O (stereo not given in full) | 99.1% (inactive) | – |
| Nc1ncnc2c1c(-c1cccc(OCc3ccccc3)c1)cn2C1CC(CN2CCC2)C1 (stereo not given) | – | 16.6 µM (active) |
| COc1ccc2nc3cc(Cl)ccc3c(Nc3cc(CN4CCCC4)c(O)c(CN4CCCC4)c3)c2n1 | – | 23.5 µM (active) |
| CN1CCN2c3ncccc3Cc3ccccc3C2C1 (stereo not given) | 112% (inactive) | – |
| Nc1ccn([C@@H]2O[C@H](CO)[C@@H](O)[C@H]2O)c(=O)n1 | 114% (inactive) | – |
| c1ccc(-c2oc3ncnc(NC[C@@H]4CCCO4)c3c2-c2ccccc2)cc1 | – | 13.2 µM (active) |
| O=S(=O)(NCCNCC=Cc1ccc(Br)cc1)c1cccc2cnccc12 | – | 8.33 µM (active) |
| O=[N+]([O-])c1ccc(Nc2ccccc2-c2ccccc2)c2nonc12 | – | 26.4 µM (active) |
| Cc1cc(OCCCS(C)(=O)=O)cc(C)c1-c1cccc(COc2ccc3c(c2)OC[C@H]3CC(=O)O)c1 | – | 18.7 µM (active) |
